Shown are actives, neighbours in structure and some others; about 1.5% of the full set was active somewhere.
BLM inh: blocks DNA unwinding by human BLM helicase | P54132 | recombinant BLM DNA unwinding, fluorescence dequenching | Potency, µM (series often up to 56.1 µM), hits mostly inhibitors | hit rate 0.2% among 350,000; further: nearly all actives have a fitted effect of over 35% in size
FEN1 inh-1: inhibitors of human flap endonuclease 1; Recombinant FEN1 flap cleavage, fluorescence, 15 min; Potency, µM (highest dose often 114 µM), most hits filed as inhibitors; P39748; hit rate 0.35% among 390,000; further: nearly all actives have a fitted effect of over 65% in size
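Compounds are tested as a concentration series against 10 nM FEN1; after a 15 min room-temperature preincubation, 50 nM substrate starts cleavage, with plate reads at 0 and 15 min. Normalized responses are fitted by a Hill equation.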
PI5P4K alpha inh: blocks human PI5P4K alpha kinase activity | max response, % | PI5P4Kalpha enzyme, ADP-Glo luminescence, 60 min; hits give low values | P48426 | hit rate 1.2% among 330,000; active means max response of -50% or lower; inconclusive means between -30% and -50%; inactive means -30% or higher; further: value at the top dose of about 77 µM
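PI5P4Kalpha ADP-Glo assay; 5 microM ATP final; 60 min RT reaction; HEPES pH 7.4/EGTA/CHAPS, 5% DMSO; controls lacking substrate or enzyme; luminescent end-point.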
KAT2A inh: inhibitors of human GCN5L2 histone acetyltransferase. hit rate 0.21% among 390,000. AID 504327. Potency, µM (highest dose often 58.9 µM), hits mostly inhibitors. GCN5L2 HAT assay, ThioGlo1 CoA-SH fluorescence
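GCN5L2 (20nM final) in 50mM HEPES, 0.1mM EDTA pH 7.5, 0.01% Tween-20 was preincubated 15 min at room temperature with compound, then given ThioGlo1 (50uM), H3(1-25) peptide (75uM) and acetyl-CoA (70uM); CoA-thiol fluorescence (Ex340/Em540) was read at 0 and 20 min.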
RECQ1 inh-1: RECQ1 (human) helicase inhibition | AID 2549 | Potency, µM (titrated, usually from 57.3 µM), actives largely listed as inhibitors | hit rate 0.54% among 240,000 | P46063 | RECQ1 DNA unwinding, red fluorescence kinetic read; further: nearly all actives have a fitted effect of over 30% in size
Target sequence (P46063 whole entry, looked up): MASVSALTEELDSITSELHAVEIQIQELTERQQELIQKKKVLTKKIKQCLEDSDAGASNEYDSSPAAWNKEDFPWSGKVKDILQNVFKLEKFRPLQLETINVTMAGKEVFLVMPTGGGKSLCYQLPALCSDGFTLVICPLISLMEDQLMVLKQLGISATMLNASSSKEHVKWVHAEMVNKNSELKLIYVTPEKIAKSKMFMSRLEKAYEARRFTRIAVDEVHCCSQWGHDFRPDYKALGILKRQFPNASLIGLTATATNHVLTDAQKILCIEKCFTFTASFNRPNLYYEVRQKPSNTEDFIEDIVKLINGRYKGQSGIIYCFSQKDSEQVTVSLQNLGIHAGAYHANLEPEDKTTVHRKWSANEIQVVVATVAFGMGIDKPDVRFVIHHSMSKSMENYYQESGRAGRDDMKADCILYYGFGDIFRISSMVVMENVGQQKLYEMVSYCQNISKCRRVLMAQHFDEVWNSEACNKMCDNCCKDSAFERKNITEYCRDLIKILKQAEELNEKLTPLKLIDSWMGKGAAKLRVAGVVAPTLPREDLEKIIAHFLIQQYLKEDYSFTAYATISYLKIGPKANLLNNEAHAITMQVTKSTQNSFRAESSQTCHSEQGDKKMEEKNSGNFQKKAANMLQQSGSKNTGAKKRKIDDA
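50 nM RECQ1T1 preincubated 15 min with compound in Tris pH 8.0 buffer with MgCl2, DTT, Tween-20 and 2.5 ug/ml poly(dI-dC); started with 200 nM TAMRA/BHQ-2 forked duplex and 2 mM ATP. Unwinding read as fluorescence (525/598 nm), two reads 2 h apart.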
APE1 inh-1: inhibitors of human APE1 endonuclease. Potency, µM (titrated, usually from 65.8 µM), hits mostly inhibitors. hit rate 0.35% among 350,000. recombinant APE1, TAMRA/BHQ-2 abasic DNA cleavage fluorescence. P27695; further: nearly all actives have a fitted effect of over 55% in size
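Step 1: APE1 (0.75 nM) with compound, 15 min RT. Step 2: add 50 nM fluorophore/quencher THF duplex. Step 3: three fluorescence reads 60 s apart (525/598 nm); read 3 minus read 1 = reaction progress.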
APE1 dye cs: DNA dye displacement counter-screen activity. shares compounds with APE1 inh-1. Potency, µM (highest dose often 28.5 µM), usual class: inhibitors. DNA fluorescent dye displacement counterscreen, fluorescence. hit rate 7% among 480;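 further: loss of thiazole orange fluorescence as the dye is displaced from duplex DNA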
Endo IV inh: counter-screen for APE1 inhibitors: inhibitors of E. coli endonuclease IV; E. coli Endo IV, fluorogenic AP-site DNA cleavage; hit rate 4% among 560; Potency, µM (series often up to 27.1 µM), usual class: inhibitors; shares compounds with APE1 inh-1
APE1 inh-2: confirmation of inhibitors of human APE1 endonuclease. shares compounds with APE1 inh-1. hit rate 44% among 750. Potency, µM (titrated, usually from 57.1 µM), actives largely listed as inhibitors. purified APE1, fluorogenic abasic-site DNA cleavage; further: nearly all actives have a fitted effect of over 30% in size
APE1 FP inh: compounds that displace a DNA probe from human APE1. shares compounds with APE1 inh-1. APE1 binding to TAMRA-labelled double-stranded DNA, fluorescence polarization displacement. Potency, µM (series often up to 28.5 µM), actives largely listed as inhibitors. hit rate 7% among 480. AID 2573
RECQ1 inh conf: confirmation of human RECQ1 helicase inhibitors | shares compounds with RECQ1 inh-1 | RECQ1 helicase DNA unwinding, fluorescence | Potency, µM (doses to about 229 µM), usual class: inhibitors | hit rate 28% among 610; further: nearly all actives have a fitted effect of over 45% in size
RECQ1 ADP FP: counter-screen for RECQ1 inhibitors: ADP displacement; shares compounds with RECQ1 inh-1; ADP fluorescence polarization displacement counterscreen; Potency, µM (series often up to 228 µM), usual class: inhibitors; hit rate 27% among 530; further: nearly all actives have a fitted effect of over 45% in size
RECQ1 inh-2: confirmation of human RECQ1 helicase inhibitors; shares compounds with RECQ1 inh-1; recombinant RECQ1 DNA unwinding, red fluorescence; Potency, µM (top dose mostly 119 µM), hits mostly inhibitors; hit rate 15% among 1,100; further: nearly all actives have a fitted effect of over 50% in size
FEN1 inh-2: FEN1 inhibition, cherry-pick retest | FEN1 flap cleavage, TAMRA/BHQ2 fluorogenic DNA substrate | shares compounds with FEN1 inh-1 | hit rate 79% among 880 | Potency, µM, most hits filed as inhibitors; further: nearly all actives have a fitted effect of over 60% in size
ADP-Glo counter: interferes with ADP-Glo detection without enzyme present; Potency, µM (top dose mostly 76.9 µM), actives largely listed as inhibitors; shares compounds with PI5P4K alpha inh; 1,100 tested, under 10 active; ADP-Glo detection counter-screen, luciferase luminescence, no enzyme; AID 743285
Hits are given with their value; - = inactive; ? = inconclusive; . = not tested or not shown. Unless noted, the call rests on the fitted dose curve; in most records, active means well fitted curve in the direction sought with a large enough effect; inconclusive means small, poorly fitted or top-dose-only effect, or another doubt; inactive means no such curve, though single readings can be large; an effect the other way counts as inactive or inconclusive.

SMILES | BLM inh | FEN1 inh-1 | PI5P4K alpha inh | KAT2A inh | RECQ1 inh-1 | APE1 inh-1 | APE1 dye cs | Endo IV inh | APE1 inh-2 | APE1 FP inh | FEN1 inh-2 | ADP-Glo counter | others
O=C(Oc1ccc2c(c1)OCO2)c1cc2c(s1)CCC2 | - | ? | -53 | ? | ? | ? | - | - | 11µM | ? | . | -
O=C1c2ccccc2C(=O)c2c1ccc(O)c2O | - | 7.9µM | -74 | ? | ? | ? | ? | - | ? | - | 7.6 | .
N#Cc1ccc(CS(=O)(=O)c2nc3ccccc3s2)cc1 | - | . | . | . | - | - | . | . | . | . | . | .
COc1ccc(NC(=O)c2cc(-c3ccco3)nc3ccccc23)cc1S(=O)(=O)N1CCOCC1 | ? | ? | -59 | ? | ? | 4µM | 13µM | - | 13µM | ? | . | - | RECQ1 inh-2=?
O=C(OCC(=O)N1CCCCCC1)c1ccc(Cl)c(S(=O)(=O)N2CCCC2)c1 | - | - | -61 | - | - | ? | - | - | ? | - | . | -
O=C(Nc1ncccc1O)c1c(O)c2ccccc2[nH]c1=O | - | ? | - | - | - | - | . | . | . | . | ? | .
COc1cc(NC(=O)c2cc3c(C)nc4ccccc4c3o2)cc(OC)c1OC | - | ? | - | - | - | ? | . | . | . | . | ? | .
COCCOC(=O)c1[nH]c2c(c1C)C(=O)CC(c1ccco1)C2 (stereo not drawn) | ? | ? | -55 | - | 35µM | 18µM | - | - | 7.9µM | - | . | - | RECQ1 inh-2=?
CN=c1scc(C)n1/N=C/c1ccc(O)c(O)c1O | ? | 79µM | ? | ? | 10µM | 7.1µM | ? | - | 14µM | - | 34 | .
O=C1CCCC2=C1C(c1ccco1)Nc1ccc3ccccc3c12 (stereo not drawn) | - | 50µM | -64 | ? | 10µM | 14µM | - | - | 4µM | ? | 76 | . | RECQ1 inh conf=25µM;RECQ1 ADP FP=50µM;RECQ1 inh-2=16µM
CCn1nc(CC(=O)Nc2nnc(CC(=O)N3CCOCC3)s2)c2ccccc2c1=O | - | - | - | - | - | - | . | . | . | . | . | -
O=C(O)c1cc(O)c2c(c1)C(=O)c1cc(O)cc(O)c1C2=O | - | ? | -86 | - | ? | 25µM | 13µM | ? | 14µM | 5µM | ? | .
O=C(CSc1nc(NS(=O)(=O)c2ccccc2)cc(=O)[nH]1)Nc1ccc(F)cc1 | ? | ? | . | ? | ? | ? | . | . | - | . | . | .
Cc1cc(C)c(C#N)c(SCC(=O)c2cccs2)n1 | - | - | - | - | - | ? | . | . | - | . | . | .
